# Screens deposited in PubChem BioAssay by National Center for Advancing Translational Sciences (NCATS).
# A selection: hits, their analogues and other compounds. The true share with any hit is near 9.8%.
# KDM4E inh: blocks human JMJD2E demethylase activity. B2RXH2. JMJD2E catalytic domain, FDH-coupled NADH fluorescence (FDH is formaldehyde dehydrogenase). Potency, µM (top dose mostly 57.1 µM), actives largely listed as inhibitors. 230,000 tested, 1.6% active. AID 2147; active = well fitted inhibition curve with a large enough effect, not every such curve was filed as active; inconclusive = small, poorly fitted or top-dose-only effect, or another doubt; inactive = no such curve, though single readings can be large or run the other way; note: nearly all actives have a fitted effect of over 50% in size
# Target sequence (B2RXH2 1-337 limits assumed): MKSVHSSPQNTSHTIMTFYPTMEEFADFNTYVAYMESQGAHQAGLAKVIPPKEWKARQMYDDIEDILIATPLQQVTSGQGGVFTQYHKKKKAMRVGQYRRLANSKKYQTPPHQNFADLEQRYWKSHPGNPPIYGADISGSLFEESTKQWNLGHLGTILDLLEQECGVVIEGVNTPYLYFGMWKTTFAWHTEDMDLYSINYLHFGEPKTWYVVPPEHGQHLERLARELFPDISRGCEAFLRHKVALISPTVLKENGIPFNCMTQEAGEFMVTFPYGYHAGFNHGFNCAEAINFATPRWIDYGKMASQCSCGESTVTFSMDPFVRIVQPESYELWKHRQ
# HPGD block: inhibitors of human 15-hydroxyprostaglandin dehydrogenase (HPGD) | Potency, µM, most hits filed as inhibitors | purified HPGD, NADH fluorescence kinetic, PGE2 substrate | AID 894 | 150,000 tested, 4.3% active | P15428; active = well fitted inhibition curve with a large enough effect, not every such curve was filed as active; inconclusive = small, poorly fitted or top-dose-only effect, or another doubt; inactive = no such curve, though single readings can be large or run the other way
# Target sequence (P15428 whole entry, looked up): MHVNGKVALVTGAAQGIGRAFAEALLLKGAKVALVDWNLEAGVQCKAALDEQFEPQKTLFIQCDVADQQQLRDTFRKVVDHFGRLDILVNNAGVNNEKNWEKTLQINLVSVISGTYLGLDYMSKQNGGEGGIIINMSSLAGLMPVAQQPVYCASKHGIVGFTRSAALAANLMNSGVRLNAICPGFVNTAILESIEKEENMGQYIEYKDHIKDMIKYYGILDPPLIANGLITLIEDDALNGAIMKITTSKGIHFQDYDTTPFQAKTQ
#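 20 nM HPGD preincubated 15 min at room temperature with compound in 50 mM Tris-HCl pH 8, 0.01% Tween 20. Started with 1 mM NAD+ and 30 uM prostaglandin E2; NADH fluorescence (360/450 nm) read 5 times over 30-s intervals, last minus first.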
# CBFb RUNX1 block: blocks binding between human CBF-beta and RUNX1. Q01196+Q13951. AlphaScreen CBFb-His/RUNX1-biotin binding, biochemical. Potency, µM (doses to about 59.8 µM), usual class: inhibitors. 230,000 tested, under 10 active
#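 Room-temperature protein-protein interaction test with 30 nM each of His-tagged CBF-beta and biotinylated RUNX1, 15 min with compound, then 90 min with nickel plus streptavidin beads. Signal read in AlphaScreen mode.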
# HttQ103 aggreg: mutant huntingtin aggregation inhibition; PC12 HttQ103-GFP aggregates, Acumen cytometry, 40 h; Potency, µM (top dose mostly 46.1 µM), usual class: inhibitors; 220,000 tested, 1.1% active; note: nearly all actives have a fitted effect of over 60% in size
#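 PC12 cells with ecdysone-inducible HTT exon1 Q103-GFP, induced by 100 nM tebufenozide, given compounds in a concentration series. GFP aggregates (1–25 um, 6 SD above background) counted in lysates by laser-scanning cytometry, 488 nm excitation.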
# ALDH1A1 inh: ALDH1A1 (human) enzyme inhibition. P00352. Purified ALDH1A1, NADH fluorescence, propionaldehyde substrate. Potency, µM (doses to about 75.3 µM), most hits filed as inhibitors. 220,000 tested, 7.3% active. AID 1030; active = well fitted inhibition curve with a large enough effect, not every such curve was filed as active; inconclusive = small, poorly fitted or top-dose-only effect, or another doubt; inactive = no such curve, though single readings can be large or run the other way
# HTT cytoprotect: cytoprotection in Huntington HTT-Q103 PC12 cell model; 230,000 tested, 0.14% active; PC12 HTT-Q103 induced, cytoprotection, ATP luminescence, 40 h; Potency, µM (series often up to 56.4 µM), most hits filed as activators; AID 1471; note: nearly all actives have a fitted effect of over 45% in size
#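 Readout: ATPlite luminescence (ATP level). Model: stable PC12, inducible Htt exon1 Q103-GFP. Inducer: tebufenozide, 100 nM final. Compounds: dose series. No G418 in medium.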
# A number is an active result; i = inactive; ? = inconclusive; nt = no result given; [ ] = dose if it differs, or a comment. Unless noted, calls come from the whole dose curve; as a rule, active = well fitted curve in the direction sought with a large enough effect; inconclusive = small, poorly fitted or top-dose-only effect, or another doubt; inactive = no such curve, though single readings can be large; an effect the other way counts as inactive or inconclusive.
SMILES,KDM4E inh,HPGD block,CBFb RUNX1 block,HttQ103 aggreg,ALDH1A1 inh,HTT cytoprotect
Cc1cccc(-n2nnc3c(=O)n(Cc4ccccn4)cnc32)c1,i,nt,i,i,i,i
COc1ccc(C(=O)/C=C/N(C)C)cc1,i,25µM,i,i,7.9µM,i[10 µM]
CC1(C)CC(=O)C(Sc2nnc(-c3ccc(O)cc3)n2CC2CCCO2)C(=O)C1 (stereo not given),i,i,i,i,18.9µM,i
CC(=O)OCCCNc1cc(Sc2ccc(C)cc2)c2nonc2c1[N+](=O)[O-],i,i,i,?,i,i[10 µM]
Cc1ccc(OCC(=O)N(Cc2ccc(N(C)C)cc2)C2CCS(=O)(=O)C2)cc1 (stereo not given),i,i,i,i,17.8µM,i[0.074 µM]
COc1ccc(CCNC(=O)C23CN(Cc4ccccc4)CC2C(c2cccc([N+](=O)[O-])c2)=NO3)cc1 (stereo not given),i,i,i,i,8.9µM,i[10 µM]
CCc1cccc(C)c1NC(=O)C1CC=CCC1C(=O)O (stereo not given),i,nt,i,i[9.22 µM],i,?
O=S(=O)(NC1CCCCC1Nc1ccc(Cl)cc1)c1ccccc1 (stereo not given),i,i,i,i,14µM,i[10 µM]
Oc1c(N=NC(=S)Nc2ccccc2F)c2ccccc2n1Cc1ccccc1,i,nt,?,?,20µM,i
O=C(COC(=O)Cc1ccc(-c2ccccc2)cc1)NCc1ccc(F)cc1,i,i,i,i,i,i[10 µM]
CCOC(=O)/C(=C\c1cn(C)c2ccccc12)[N+](=O)[O-],i,3.5µM,i,i,6.3µM,i[1.9 µM]
O=C(O)CC(SCC(=O)Nc1ccc(S(=O)(=O)N2CCCC2)cc1)C(=O)O (stereo not given),i,nt,i,i,8.9µM,i
CCC(C)NC(=O)CO/N=C/c1ccc(C(=O)OC)cc1 (stereo not given),i,i,i,i,i,i
COc1ccccc1-c1n[nH]c(=S)n1N,?,nt,i,i,i,i
Cc1noc(C)c1-c1nccc(N(C)Cc2ccco2)n1,nt,nt,nt,nt,14.1µM,i
COc1ccccc1Nc1nc2c(s1)CCC2,i,?,i,?,18µM,i[10 µM]
CCOc1ccc(C(=O)O)cn1,i,nt,i,i,i,i
COCCNC(=O)c1ccc(CN2CCc3ccccc3C2)cc1,i,14.1µM,i,i,i,nt
Cc1[nH]c(=O)[nH]c(=O)c1CSCC(=O)OCC(=O)c1ccc(Br)cc1,i,nt,i,i,i,i
Cc1cc(C2=NNC(=NC3CC3)SC2)c(C)n1Cc1ccco1,i,i,i,?,20µM,i[10 µM]
COc1cccc(/C=C(/C#N)c2ccc(Cl)cc2)c1OCc1cccc(C(=O)O)c1,?,nt,i,i,i,i
O=C(NCc1ccco1)c1ccc2c(c1)C(=O)N(C1CCCCC1)C2=O,i,i,i,i,?,i
CNc1ccc(Br)cc(C(=O)/C=C/c2cccc(OC)c2)c1=O,?,7.9µM,i,i,14µM,i[1.9 µM]
C/C(=N\NC(=O)CSCc1ccccc1Cl)c1cc(O)ccc1O,4.5µM,nt,?,i[9.22 µM],?,i[10 µM]
COc1ccccc1N(CC(=O)N/N=C/c1ccc(OCC(=O)NCc2ccco2)cc1)S(=O)(=O)c1ccc(C)cc1,i,15.8µM,i,i[9.22 µM],i,i
SMILES,KDM4E inh,HPGD block,CBFb RUNX1 block,HttQ103 aggreg,ALDH1A1 inh,HTT cytoprotect
O=C(CN1CCCCC1)Nc1ccccc1Oc1ccccc1,i,nt,i,i[9.22 µM],nt,i[10 µM]
C/C(=N\NC(N)=S)C1C2C3CC4C5CC(C42)C1C53 (stereo not given),i,nt,i,i,?,11.2µM
CC1CCc2c(sc(NC(=O)C3CCCO3)c2C#N)C1 (stereo not given),i,nt,i,i,?,nt
CC(C)(C)C(=O)NC(=S)Nc1ccc(S(=O)(=O)Nc2nccs2)cc1,i,nt,i,i,?,nt
Cc1ccc(NC(=O)Nc2nnc(-c3ccncc3)s2)cc1C,i,nt,i,i[9.22 µM],i,i[10 µM]
CC(=O)N[C@@H](Cc1c[nH]c2ccccc12)C(=O)OCC(=O)NCc1ccc2c(c1)OCO2,i,nt,i,i,5.01µM,i[10 µM]
CNC(=O)NC(=O)C(C)OC(=O)c1ccc(Cl)c(S(=O)(=O)Nc2ccc(F)cc2)c1 (stereo not given),i,nt,i,i[9.22 µM],nt,i[10 µM]
CN(C)/C=C/c1onc(-c2c(F)cccc2Cl)c1C#N,i,nt,i,?,3.55µM,?
Cn1cccc1Cc1nnc(SCC(=O)Nc2cccc(F)c2)n1CCc1ccccc1,i,i,i,i,?,i
Cc1cc(C(=O)Nc2c[nH]c(=O)[nH]c2=O)ccc1[N+](=O)[O-],i,nt,i,i,?,i[10 µM]
O/N=C/c1ccc(-c2cc(Cl)ccc2Cl)o1,i,4.5µM,i,?,i,i[10 µM]
COc1ccc(C(C#N)c2ccc(Cl)nn2)cc1 (stereo not given),i,nt,i,i,?,i[10 µM]
C[C@@H]1Cc2ccccc2N1NC(=O)c1ccc(Cl)c(S(N)=O)c1 (stereo not given in full),i,i,i,?,7.9µM,i
CCCCN(C)Cc1c(C(=O)N2CCc3ccccc3C2)nc2ccc(Cl)cn12,i,nt,i,i[9.22 µM],?,i[10 µM]
Cn1c(N/N=C/c2c[nH]c3ccccc23)nc2ccccc21,?,?,i,i,15.8µM,i
O=C(NC1CCCCC1)C(c1ccc(O)c(O)c1)N(C(=O)Cn1nnc2ccccc21)c1cccc(O)c1 (stereo not given),16µM,nt,i,i,i,i
Cc1ccc(/C=N/NC(=O)CCSc2ccccc2)cc1,i,i,i,i,i,i[10 µM]
C=CCNC(=O)c1ccccc1Cl,i,16µM,i,i,i,i
COc1ccccc1CNC(=O)CCCc1ccccc1,i,?,i,i,i,i[0.074 µM]
Cc1ccc(C(=O)COC(=O)CCC(=O)NC2CCCCC2)cc1[N+](=O)[O-],i,nt,i,i,i,i
COc1ccc2c(c1)C1=C(CC2)C(c2ccc(C)cc2)NC(=S)N1 (stereo not given),i,nt,i,i,0.4µM,i
CCOC(=O)CN1C(=O)C(O)(CC(=O)c2ccc3c(c2)CCCC3)c2ccccc21 (stereo not given),i,i,i,i,10µM,i[1.9 µM]
CC1CCN(Cc2c(O)ccc3c2O/C(=C\c2ccco2)C3=O)CC1,?,i,i,i,25µM,nt
COCCNCC(=O)NC12CC3CC(CC(C3)C1)C2,i,i,i,i,i,i[0.074 µM]
CCC(=O)c1cc2c(C)cc(=O)oc2c(C)c1OC,i,i,i,i,i,i[10 µM]
SMILES,KDM4E inh,HPGD block,CBFb RUNX1 block,HttQ103 aggreg,ALDH1A1 inh,HTT cytoprotect
O=C1c2ccccc2S(=O)(=O)N1CC(O)COc1ccc(Cl)cc1 (stereo not given),i,nt,i,i,?,i
CC(C)N(C(=O)CSc1nnnn1-c1ccc2c(c1)OCO2)C(C)C,i,nt,i,i[9.22 µM],?,i[10 µM]
Cc1ccc(C)c(Cn2c(=O)n(-c3ccc(CC(=O)NCc4ccco4)cc3)c(=O)c3sccc32)c1,i,i,i,i,i,i[10 µM]
COc1ccc(CCNCC(=O)Nc2ccc(C)c(S(=O)(=O)N(C)C)c2)cc1,28.2µM,nt,i,i,?,i[10 µM]
CC/C(=N\NC(=O)C(N)=O)c1ccccc1O,8.9µM,i,i,10µM,i,nt
N#CC(c1ccccc1O)N1N=C(c2ccccc2)CC1c1ccccc1 (stereo not given),32µM,nt,i,i[9.22 µM],nt,i[10 µM]
O=C(c1ccccc1)c1ccccc1N1C(=O)C=CC1=O,i,nt,i,i[9.22 µM],3.16µM,i[10 µM]
C[N+]1(Cc2ccccc2)CCC(C(=O)OCC2CCCC2)CC1 (stereo not given),nt,nt,i,nt,i,i
